Values joined by “and” are separate entries in the source; they are usually repeats but may differ in a detail not shown here. Equal entries are not always repeated. A number with no mark means an inactive call. Inconclusive results are not listed. Where a call stands in place of a potency, no number is given. Active and inactive are the calls of the source. Unless noted, calls follow the shape of the dose curve; as a rule, active = well fitted curve in the direction sought with a large enough effect in the repeat runs; inconclusive = weak or mixed curves; inactive = no such curve, though single readings can be large; an effect the other way counts as inactive or inconclusive.
Columns and labels:
[1] = qHTS assay to identify small molecule agonists of the estrogen receptor alpha (ER-alpha) signaling pathway in the presence of an antagonist - cell viability counter screen (AID 1259386);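 also: series mostly up to about 92 µM; cells exposed to compounds for 22 h at 37 °C before the viability read; nearly all actives have a fitted effect of over 30% in size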
Summary of the method: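 Cell viability in VM7Luc4E2 cells (endogenous full-length ER-alpha) measured by CellTiter-Fluor fluorescence in the same wells as the luciferase screen. Cells pre-cultured 5 days in charcoal-stripped serum, then treated 22 h with compounds at 15 concentrations plus 10.0nM ICI-182,780.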

[2] = target: Progesterone receptor (Homo sapiens) (UniProt P06401); experiment: qHTS assay to identify small molecule agonists of the progesterone receptor (PR) signaling pathway (AID 1346784; calls by dose curve; also: nearly all actives have a fitted effect of over 30% in size)
Sequence of Progesterone receptor (Homo sapiens) (P06401 whole entry, looked up): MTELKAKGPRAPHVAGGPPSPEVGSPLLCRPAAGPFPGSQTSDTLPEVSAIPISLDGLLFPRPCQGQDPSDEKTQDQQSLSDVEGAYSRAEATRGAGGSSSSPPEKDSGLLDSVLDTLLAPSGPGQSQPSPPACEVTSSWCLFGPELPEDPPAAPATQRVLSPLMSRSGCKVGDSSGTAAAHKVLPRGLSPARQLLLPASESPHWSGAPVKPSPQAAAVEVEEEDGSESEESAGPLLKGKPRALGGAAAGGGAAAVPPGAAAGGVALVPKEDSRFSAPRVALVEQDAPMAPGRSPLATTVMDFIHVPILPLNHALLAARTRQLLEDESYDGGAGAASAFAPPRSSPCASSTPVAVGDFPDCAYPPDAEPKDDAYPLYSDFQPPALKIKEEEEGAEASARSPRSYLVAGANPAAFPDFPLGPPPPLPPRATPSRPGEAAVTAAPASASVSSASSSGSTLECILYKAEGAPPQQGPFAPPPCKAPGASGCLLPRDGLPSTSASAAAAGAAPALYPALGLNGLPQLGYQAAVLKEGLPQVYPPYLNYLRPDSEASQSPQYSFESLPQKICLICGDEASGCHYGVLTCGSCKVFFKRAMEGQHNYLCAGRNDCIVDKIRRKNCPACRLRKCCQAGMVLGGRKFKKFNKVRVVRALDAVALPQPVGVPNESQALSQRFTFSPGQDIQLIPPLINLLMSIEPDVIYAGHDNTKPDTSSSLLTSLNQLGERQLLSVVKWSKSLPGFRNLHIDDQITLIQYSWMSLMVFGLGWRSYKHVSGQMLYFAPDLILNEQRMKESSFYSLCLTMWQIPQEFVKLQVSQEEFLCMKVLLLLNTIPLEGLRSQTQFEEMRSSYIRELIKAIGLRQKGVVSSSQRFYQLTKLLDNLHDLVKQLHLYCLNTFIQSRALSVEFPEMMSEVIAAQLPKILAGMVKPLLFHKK
Summary of the method: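 HEK 293T PR-UAS-bla reporter cells, 2% charcoal-stripped FBS; 6 hr settle at 37C/5% CO2, compound (DMSO) 16 hr, LiveBLAzer B/G FRET substrate 2 hr RT, fluorescence intensity read.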

[3] = target: Progesterone receptor (Homo sapiens) (UniProt P06401); experiment: qHTS assay to identify small molecule antagonists of the progesterone receptor (PR) signaling pathway (AID 1346795; active = well fitted inhibition curve with a large enough effect in the signal ratio in the repeat runs, not every such curve was filed as active; the % refers to the signal ratio; also: potency is read from the fitted curve at half-maximal effect)
Summary of the method: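 Beta-lactamase reporter, HEK293T PR-UAS-bla line; 2% charcoal-stripped FBS; 6 hr pre-incubation, 37C/5% CO2. Compound + R5020 1 nM final, 16 hr. LiveBLAzer B/G FRET substrate, 2 hr RT; fluorescence intensity read.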

[4] = qHTS assay to identify small molecule antagonists of the progesterone receptor (PR) signaling pathway - cell viability counter screen (AID 1346798); also: series mostly up to about 92 µM; nearly all actives have a fitted effect of over 50% in size
Summary of the method: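 Luminescence readout (CellTiter-Glo, 30 min, RT) of viability in PR-UAS-bla HEK293T cells exposed to compound and R5020 agonist for 16 hr at 37C, 5% CO2; run in the same wells as the beta-lactamase reporter read.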

[5] = qHTS assay to identify small molecule agonists of the progesterone receptor (PR) signaling pathway - cell viability counter screen (AID 1346799; calls by dose curve; also: nearly all actives have a fitted effect of over 45% in size)
Summary of the method: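 HEK293T PR-UAS-bla, 3,000 cells/well, 2% charcoal-stripped FBS; 6 h settle, compound 16 h at 37C/5% CO2; LiveBLAzer 2 h RT, then CellTiter-Glo 30 min RT, luminescence read.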

[6] = qHTS assay to identify small molecule antagonists of the TGF-beta/Smad signaling pathway - cell viability counter screen (AID 1346824); also: nearly all actives have a fitted effect of over 50% in size
Summary of the method: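 SBE-bla HEK 293T cells, incubated overnight, then compound plus 0.25 ng/mL TGF-beta1 (stock added) for 5 hr at 37 C. Viability was read in the same wells by CellTiter-Glo luminescence after 30 min at room temperature.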

[7] = qHTS assay to identify small molecule agonists of the TGF-beta/Smad signaling pathway - cell viability counter screen (AID 1346829); also: top concentration of the series differs between compounds; nearly all actives have a fitted effect of over 45% in size
Summary of the method: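 In parallel with the Smad reporter read, viability of HEK 293T cells stably carrying SBE-bla is quantified by ATP luminescence following 5 hr compound treatment.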

[8] = qHTS assay to identify small molecule agonists of the TGF-beta/Smad signaling pathway (AID 1346859; active = well fitted activation curve with a large enough effect in the signal ratio in the repeat runs, not every such curve was filed as active; the % refers to the signal ratio; also: series mostly up to about 77 µM)
Summary of the method: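 Read-out: fluorescence at 460 and 530 nm (405 nm excitation) after a 2 hr room-temperature incubation with beta-lactamase FRET substrate. SBE-bla HEK 293T cells had been treated with test compounds for 5 hr at 37 C.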

[9] = target: Thyrotropin-releasing hormone receptor (Homo sapiens) (UniProt P34981); experiment: qHTS assay to identify small molecule antagonists of the thyrotropin-releasing hormone receptor (TRHR) signaling pathway (AID 1346877; active = well fitted inhibition curve with a large enough effect in the repeat runs, not every such curve was filed as active; also: series mostly up to about 51 µM)
Sequence of Thyrotropin-releasing hormone receptor (Homo sapiens) (P34981 whole entry, looked up): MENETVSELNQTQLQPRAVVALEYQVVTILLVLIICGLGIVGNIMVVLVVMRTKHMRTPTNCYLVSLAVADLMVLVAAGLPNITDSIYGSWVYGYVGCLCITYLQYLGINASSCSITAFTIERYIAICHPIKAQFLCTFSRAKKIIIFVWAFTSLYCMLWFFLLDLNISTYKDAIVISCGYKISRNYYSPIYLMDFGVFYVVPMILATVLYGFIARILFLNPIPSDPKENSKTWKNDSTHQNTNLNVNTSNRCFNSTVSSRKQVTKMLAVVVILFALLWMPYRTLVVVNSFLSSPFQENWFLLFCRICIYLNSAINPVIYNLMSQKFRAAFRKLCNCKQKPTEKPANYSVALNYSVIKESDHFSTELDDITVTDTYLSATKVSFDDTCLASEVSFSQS
Summary of the method: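 TRHR-expressing HEK293 cells loaded with calcium dye for 2 h at 37 C; compounds pre-incubated 5 min at room temperature before TRH challenge at 1 nM final. Intracellular calcium fluorescence read kinetically for 3 min; 15 concentrations in triplicate.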

[10] = target: Thyrotropin-releasing hormone receptor (Homo sapiens) (UniProt P34981); experiment: qHTS assay to identify small molecule agonists of the thyrotropin-releasing hormone receptor (TRHR) signaling pathway (AID 1346891; calls by dose curve; also: series mostly up to about 58 µM)
Summary of the method: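 HEK293/TRHR cells, 1500 per well, 18 h 37 °C; Ca dye 2 h 37 °C; pin-tool compound addition (agonist mode); kinetic fluorescence 3 min, 1 s reads; 15 concentrations, triplicate.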

[11] = Human pregnane X receptor (PXR) small molecule agonists, qHTS cell viability counter screen (AID 1346977); also: nearly all actives have a fitted effect of over 50% in size
Summary of the method: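 Fluorescence read-out (CellTiter-Fluor) of viability in PXR-Luc HepG2 cells, multiplexed with the luciferase agonist read. Compounds in DMSO added after 5hr plating; 24hr total exposure at 37C, 5% CO2.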

[12] = Caspase-3/7 induction in HepG2 cells by small molecules, qHTS assay (AID 1346978); also: nearly all actives have a fitted effect of over 15% in size
Summary of the method: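 Wild-type HepG2 cells, 2,000/well, settled 5 hr at 37 C and 5% CO2, then compound-treated for 17 hr; caspase-3/7 activity read by luminescent Caspase-Glo 3/7 after 30 min at room temperature.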

[13] = Caspase-3/7 induction in CHO-K1 cells by small molecules, qHTS cell viability counter screen (AID 1346979); also: nearly all actives have a fitted effect of over 35% in size
Summary of the method: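 CHO-K1 wt, 1,500 cells/well; 5hr pre-incubation 37C/5% CO2; compound pin transfer (DMSO); 16hr exposure; CellTiter-Fluor added, 1hr, fluorescence read.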

[14] = Caspase-3/7 induction in CHO-K1 cells by small molecules, qHTS assay (AID 1346980); also: nearly all actives have a fitted effect of over 15% in size
Summary of the method: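 Wild-type CHO-K1 cells exposed to compounds for 17hr at 37 C, 5% CO2. Caspase-3/7 activity then measured by Caspase-Glo 3/7 luminescence after 30min at room temperature.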

[15] = Caspase-3/7 induction in HepG2 cells by small molecules, qHTS cell viability counter screen (AID 1346981); also: series mostly up to about 92 µM; nearly all actives have a fitted effect of over 30% in size
Summary of the method: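 Wild-type HepG2 cells, 2,000/well, settled 5 hr at 37 C, 5% CO2 before compound addition. Viability read by CellTiter-Fluor fluorescence, reagent added after 16 hr compound exposure, then 1 hr at 37C, in the same wells as the caspase read.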

[16] = target: Nuclear receptor subfamily 1 group I member 2 (Homo sapiens) (UniProt O75469); experiment: Human pregnane X receptor (PXR) small molecule agonists, qHTS assay (AID 1346982); also: nearly all actives have a fitted effect of over 35% in size
Sequence of Nuclear receptor subfamily 1 group I member 2 (Homo sapiens) (O75469 whole entry, looked up): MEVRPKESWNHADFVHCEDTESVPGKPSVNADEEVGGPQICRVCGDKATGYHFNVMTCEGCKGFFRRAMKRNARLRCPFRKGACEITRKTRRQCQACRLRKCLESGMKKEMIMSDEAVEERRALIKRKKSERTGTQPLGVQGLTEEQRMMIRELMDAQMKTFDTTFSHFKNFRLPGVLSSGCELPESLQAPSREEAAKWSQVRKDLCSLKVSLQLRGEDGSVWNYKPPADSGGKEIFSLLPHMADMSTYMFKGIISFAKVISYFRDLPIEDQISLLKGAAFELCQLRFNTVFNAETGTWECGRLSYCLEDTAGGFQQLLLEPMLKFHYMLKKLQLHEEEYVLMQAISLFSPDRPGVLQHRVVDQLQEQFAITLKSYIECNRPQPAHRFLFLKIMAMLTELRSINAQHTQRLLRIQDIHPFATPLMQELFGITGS
Summary of the method: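 PXR-Luc HepG2 reporter cells (CYP3A4-driven luciferase) in 5% charcoal-stripped FBS medium, plated 5 h before compound addition, then treated 24 h at 37C. Luciferase read by ONE-Glo luminescence after 30 min at room temperature.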

[17] = target: Acetylcholinesterase (Homo sapiens) (UniProt P22303); experiment: Acetylcholinesterase (AChE) small molecule antagonists: colormetric cell-based qHTS assay (AID 1347395; calls by dose curve; also: nearly all actives have a fitted effect of over 30% in size; also: potency is read from the fitted curve at half-maximal effect)
Sequence of Acetylcholinesterase (Homo sapiens) (P22303 whole entry, looked up): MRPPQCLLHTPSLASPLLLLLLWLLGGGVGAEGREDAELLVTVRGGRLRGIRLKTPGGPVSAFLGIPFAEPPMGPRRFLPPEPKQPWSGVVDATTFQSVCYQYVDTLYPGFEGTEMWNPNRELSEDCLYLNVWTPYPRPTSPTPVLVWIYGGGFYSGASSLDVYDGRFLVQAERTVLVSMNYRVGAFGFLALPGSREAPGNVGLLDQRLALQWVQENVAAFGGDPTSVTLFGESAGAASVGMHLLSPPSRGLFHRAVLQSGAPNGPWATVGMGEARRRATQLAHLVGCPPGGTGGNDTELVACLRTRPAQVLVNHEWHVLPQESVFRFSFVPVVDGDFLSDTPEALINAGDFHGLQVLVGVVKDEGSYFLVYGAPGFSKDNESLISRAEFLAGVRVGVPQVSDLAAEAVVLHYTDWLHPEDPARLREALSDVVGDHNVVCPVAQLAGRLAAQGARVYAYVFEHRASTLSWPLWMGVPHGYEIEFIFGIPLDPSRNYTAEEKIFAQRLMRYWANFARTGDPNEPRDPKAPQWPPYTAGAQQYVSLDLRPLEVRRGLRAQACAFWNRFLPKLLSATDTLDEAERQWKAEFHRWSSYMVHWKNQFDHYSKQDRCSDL
Summary of the method: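 SH-SY5Y cells; cpd 30 min 37 C; + DTNB/acetylthiocholine, 90 min 37 C; colorimetric thiocholine read; qHTS.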

[18] = target: Nuclear receptor subfamily 1 group I member 2 (Rattus norvegicus) (UniProt Q9R1A7); experiment: Rat pregnane X receptor (rPXR) activation by small molecules, qHTS assay (AID 1346983); settings: rPXR luciferase reporter cells, One-Glo luminescence, 24 h; hits give high values; also: nearly all actives have a fitted effect of over 20% in size
Sequence of Nuclear receptor subfamily 1 group I member 2 (Rattus norvegicus) (Q9R1A7 whole entry, looked up): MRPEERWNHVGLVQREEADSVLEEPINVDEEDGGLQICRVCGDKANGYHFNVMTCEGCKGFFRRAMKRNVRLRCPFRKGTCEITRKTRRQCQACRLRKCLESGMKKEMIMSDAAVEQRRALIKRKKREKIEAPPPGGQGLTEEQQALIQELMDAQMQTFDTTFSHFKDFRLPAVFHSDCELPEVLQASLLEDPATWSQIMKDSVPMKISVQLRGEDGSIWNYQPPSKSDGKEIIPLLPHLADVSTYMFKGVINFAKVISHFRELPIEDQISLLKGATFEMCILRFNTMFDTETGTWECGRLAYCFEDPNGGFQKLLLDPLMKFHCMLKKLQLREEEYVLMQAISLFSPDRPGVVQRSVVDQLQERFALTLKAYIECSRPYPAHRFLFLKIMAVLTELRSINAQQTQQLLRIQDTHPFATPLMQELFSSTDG
Summary of the method: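 Cell-based rPXR activation assay: rPXR cells, 2,000 per well, rested 5hr at 37 C, then exposed to compounds in DMSO for 24 hr at 37 C. Luciferase activity read by One-Glo luminescence after 30 min at room temperature.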

[19] = target: Nuclear receptor subfamily 1 group I member 2 (Homo sapiens) (UniProt O75469); experiment: CYP3A4 induction through human pregnane X receptor (PXR) by small molecules, qHTS assay (AID 1346984); also: nearly all actives have a fitted effect of over 40% in size
Summary of the method: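 DPX-2 HepG2 cells carrying a PXR response element and CYP3A4-promoter luciferase construct, treated with compounds 24 hr at 37C. Then P450-Glo CYP3A4 Luciferin-IPA substrate (3uM final) for 3 hr at 37C, One-Glo added, luminescence read.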

[20] = target: Nuclear receptor subfamily 1 group I member 2 (Homo sapiens) (UniProt O75469); experiment: Human pregnane X receptor (PXR) activation by small molecules, qHTS assay (AID 1346985); also: nearly all actives have a fitted effect of over 40% in size
Summary of the method: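 DPX-2 cells (HepG2 co-transfected with a PXR response element and a CYP3A4-promoter luciferase construct) were seeded at 2,000 per well, rested 5 hr at 37C, then exposed to DMSO-dissolved compounds for 24 hr. Activation was read as luciferase luminescence.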

N#Cc1cccnc1
Potency [1]: inactive
Potency [2]: inactive
Potency [3]: inactive
Potency [4]: inactive
Potency [5]: inactive
Potency [6]: inactive
Potency [7]: inactive
Potency [8]: inactive
Potency [9]: inactive
outcome [10]: inactive
Potency [11]: inactive
Potency [12]: inactive
Potency [13]: inactive
Potency [14]: inactive
Potency [15]: inactive
Potency [16]: inactive
Potency [17]: inactive

CNC(=O)Oc1cccc2c1OC(C)(C)C2
Potency [1]: inactive
Potency [2]: inactive
Potency [3]: inactive
Potency [4]: inactive
Potency [5]: inactive
Potency [6]: inactive
Potency [7]: inactive
Potency [8]: inactive
Potency [9]: inactive
outcome [10]: inactive
Potency [11]: inactive
Potency [12]: inactive
Potency [13]: inactive
Potency [14]: inactive
Potency [15]: inactive
Potency [16]: inactive
Potency [17]: 726 nM (active) and 89.4 nM (active)

CCC1(c2ccc(N)cc2)CCC(=O)NC1=O (configuration not stated)
Potency [1]: inactive
Potency [2]: inactive
Potency [3]: inactive
Potency [4]: inactive
Potency [5]: inactive
Potency [6]: inactive
Potency [7]: inactive
Potency [8]: inactive
Potency [9]: inactive
outcome [10]: inactive
Potency [11]: inactive
Potency [12]: inactive
Potency [13]: inactive
Potency [14]: inactive
Potency [15]: inactive
Potency [16]: inactive
max activation [18]: -2.76%
Potency [19]: inactive
outcome [20]: inactive
Potency [17]: inactive

CNC(=S)S
Potency [1]: inactive
Potency [2]: inactive
Potency [3]: inactive
Potency [4]: inactive
Potency [5]: inactive
Potency [6]: inactive
Potency [7]: inactive
Potency [8]: inactive
Potency [9]: inactive
outcome [10]: inactive
Potency [11]: inactive
Potency [12]: inactive
Potency [13]: inactive
Potency [14]: inactive
Potency [15]: inactive
Potency [16]: inactive
Potency [17]: inactive

CC(C)(O)C#N
Potency [1]: inactive
Potency [2]: inactive
Potency [3]: inactive
Potency [4]: inactive
Potency [5]: inactive
Potency [6]: inactive
Potency [7]: inactive
Potency [8]: inactive
Potency [9]: inactive
outcome [10]: inactive
Potency [11]: inactive
Potency [12]: inactive
Potency [13]: inactive
Potency [14]: inactive
Potency [15]: inactive
Potency [16]: inactive
Potency [17]: inactive

CCCCSP(=O)(SCCCC)SCCCC
Potency [1]: inactive
Potency [2]: inactive
Potency [3]: 23.8 µM (active) and 24.3 µM (active)
Potency [4]: inactive
Potency [5]: inactive
Potency [6]: inactive
Potency [7]: inactive
Potency [8]: inactive
Potency [9]: inactive
outcome [10]: inactive
Potency [11]: inactive
Potency [12]: inactive
Potency [13]: inactive
Potency [14]: inactive
Potency [15]: inactive

CCCCCCCCCCCCCl
Potency [1]: inactive
Potency [2]: inactive
Potency [3]: inactive
Potency [4]: inactive
Potency [5]: inactive
Potency [6]: inactive
Potency [7]: inactive
Potency [8]: inactive
Potency [9]: inactive
outcome [10]: inactive
Potency [11]: inactive
Potency [12]: inactive
Potency [13]: inactive
Potency [14]: inactive
Potency [15]: inactive
Potency [16]: inactive
Potency [17]: inactive

CCC/C=N/O
Potency [1]: inactive
Potency [2]: inactive
Potency [3]: inactive
Potency [4]: inactive
Potency [5]: inactive
Potency [6]: inactive
Potency [7]: inactive
Potency [8]: inactive
Potency [9]: inactive
outcome [10]: inactive
Potency [11]: inactive
Potency [12]: inactive
Potency [13]: inactive
Potency [14]: inactive
Potency [15]: inactive
Potency [16]: inactive
Potency [17]: inactive

— PubChem BioAssay (Tox21)
